# Results: the supplement of paper PMC8728848
# Many of the other results were omitted from the sample, so the strongest signals are more common in it than they were.
# Experiments:
# Assay in all cases: glycan array binding signal (z-score within array); higher = stronger binding
# Conditions in all cases: glycan notation: IUPAC condensed, linker removed
# [1] = biological target: Fuc(a1-2)Gal(b1-3)[Fuc(a1-4)]GlcNAc
# Outline: (§1)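 Arrays were curated from the Consortium for Functional Glycomics database, 3228 in total, and kept only where the protein sequence was available. Binding is expressed as a within-array Z-score. This score was averaged across arrays of the same protein sequence at different concentrations or buffers and across linkers, and negative values can be read as non-binding.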
# [2] = biological target: Fuc(a1-2)Gal(b1-4)[Fuc(a1-3)]GlcNAc
# Outline: as §1
# [3] = biological target: Fuc(a1-2)Gal(b1-4)[Fuc(a1-3)]GlcNAc(b1-3)Gal(b1-4)[Fuc(a1-3)]GlcNAc(b1-3)Gal(b1-4)[Fuc(a1-3)]GlcNAc
# Outline: as §1
# [4] = biological target: Fuc(a1-2)Gal(b1-4)[Fuc(a1-3)]GlcNAc(b1-3)[Neu5Ac(a2-6)Gal(b1-4)GlcNAc(b1-6)]Gal(b1-4)Glc
# Outline: as §1
# [5] = biological target: Fuc(a1-2)[Gal(a1-3)]Gal(b1-3)GalNAc
# Outline: as §1
# [6] = biological target: Fuc(a1-3)[Gal(b1-4)]GlcNAc(b1-2)Man(a1-3)[Fuc(a1-3)[Gal(b1-4)]GlcNAc(b1-2)Man(a1-6)]Man(b1-4)GlcNAc(b1-4)GlcNAc
# Outline: as §1
# [7] = biological target: Gal(a1-3)Gal(b1-3)GlcNAc(b1-2)Man
# Outline: as §1
# [8] = biological target: Gal(a1-3)Gal(b1-3)[Fuc(a1-4)]GlcNAc(b1-2)Man(a1-3)[Gal(a1-3)Gal(b1-3)[Fuc(a1-4)]GlcNAc(b1-2)Man(a1-6)]Man(b1-4)GlcNAc(b1-4)GlcNAc
# Outline: as §1
# Gal(b1-3)Gal(b1-4)GlcNAc = biological target: Gal(b1-3)Gal(b1-4)GlcNAc
# Outline: as §1
# [9] = biological target: Gal(b1-3)GalNAc(b1-4)Gal(b1-4)Glc
# Outline: as §1
# Gal(b1-3)GlcNAc(b1-2)Man = biological target: Gal(b1-3)GlcNAc(b1-2)Man
# Outline: as §1
# [10] = biological target: Gal(b1-3)[Neu5Ac(a2-6)]GlcNAc
# Outline: as §1
# [11] = biological target: Gal(b1-3)[Neu5Ac(a2-6)]GlcNAc(a1-4)Gal(b1-4)Glc
# Outline: as §1
# [12] = biological target: Gal(b1-4)GlcNAc(b1-2)[Gal(b1-4)GlcNAc(b1-6)]Man(a1-6)[GlcNAc(b1-4)][Gal(b1-4)GlcNAc(b1-2)Man(a1-3)]Man(b1-4)GlcNAc(b1-4)GlcNAc
# Outline: as §1
# [13] = biological target: Gal(b1-4)GlcNAc(b1-3)Gal(b1-4)GlcNAc(b1-2)[Gal(b1-4)GlcNAc(b1-3)Gal(b1-4)GlcNAc(b1-6)]Man(a1-6)[Gal(b1-4)GlcNAc(b1-3)Gal(b1-4)GlcNAc(b1-2)Man(a1-3)]Man(b1-4)GlcNAc(b1-4)GlcNAc
# Outline: as §1
# [14] = biological target: Gal(b1-4)GlcNAc(b1-3)[Gal(b1-4)GlcNAc(b1-6)]GalNAc
# Outline: as §1
# [15] = biological target: Gal(b1-4)GlcNAc(b1-6)[Gal(b1-3)]GlcNAc
# Outline: as §1
# Gal3S(b1-4)Glc = biological target: Gal3S(b1-4)Glc
# Outline: as §1
# Gal3S(b1-4)GlcNAc = biological target: Gal3S(b1-4)GlcNAc
# Outline: as §1
# Gal6S(b1-3)GlcNAc = biological target: Gal6S(b1-3)GlcNAc
# Outline: as §1
# Gal6S(b1-4)Glc6S = biological target: Gal6S(b1-4)Glc6S
# Outline: as §1
# Gal6S(b1-4)GlcNAc6S = biological target: Gal6S(b1-4)GlcNAc6S
# Outline: as §1
# [16] = biological target: GalNAc(b1-3)Gal(a1-4)Gal(b1-4)GlcNAc
# Outline: as §1
# [17] = biological target: GalNAc3S(b1-4)[Fuc(a1-3)]GlcNAc
# Outline: as §1
# Glc(b1-6)Glc = biological target: Glc(b1-6)Glc
# Outline: as §1
# [18] = biological target: GlcNAc(a1-4)Gal(b1-4)GlcNAc(b1-3)Gal(b1-4)GlcNAc(b1-3)Gal(b1-4)GlcNAc
# Outline: as §1
# [19] = biological target: GlcNAc(b1-2)Gal(b1-3)GalNAc
# Outline: as §1
# [20] = biological target: GlcNAc(b1-2)Man(a1-3)[GlcNAc(b1-4)][GlcNAc(b1-2)Man(a1-6)]Man(b1-4)GlcNAc(b1-4)[Fuc(a1-6)]GlcNAc
# Outline: as §1
# [21] = biological target: GlcNAc(b1-3)Gal(b1-3)GalNAc
# Outline: as §1
# [22] = biological target: GlcNAc(b1-3)Gal(b1-4)GlcNAc(b1-2)[GlcNAc(b1-3)Gal(b1-4)GlcNAc(b1-6)]Man(a1-6)[GlcNAc(b1-3)Gal(b1-4)GlcNAc(b1-2)Man(a1-3)]Man(b1-4)GlcNAc(b1-4)GlcNAc
# Outline: as §1
# [23] = biological target: GlcNAc(b1-3)Gal(b1-4)GlcNAc(b1-6)[GlcNAc(b1-3)Gal(b1-3)]GalNAc
# Outline: as §1
# [24] = biological target: GlcNAc(b1-3)[GlcNAc(b1-4)][GlcNAc(b1-6)]GlcNAc
# Outline: as §1
# Kdn(a2-3)Gal(b1-4)GlcNAc = biological target: Kdn(a2-3)Gal(b1-4)GlcNAc
# Outline: as §1
# [25] = biological target: Man(a1-2)Man(a1-2)Man(a1-3)[Man(a1-2)Man(a1-6)[Man(a1-3)]Man(a1-6)]Man(b1-4)GlcNAc(b1-4)GlcNAc
# Outline: as §1
# Man(a1-3)[Man(a1-6)]Man = biological target: Man(a1-3)[Man(a1-6)]Man
# Outline: as §1
# [26] = biological target: Neu5Ac(a2-3)Gal(b1-3)GlcNAc(b1-2)Man(a1-3)[Neu5Ac(a2-3)Gal(b1-3)GlcNAc(b1-2)Man(a1-6)]Man(b1-4)GlcNAc(b1-4)GlcNAc
# Outline: as §1
# [27] = biological target: Neu5Ac(a2-3)Gal(b1-3)GlcNAc(b1-2)[Neu5Ac(a2-3)Gal(b1-3)GlcNAc(b1-4)]Man(a1-6)[Neu5Ac(a2-3)Gal(b1-3)GlcNAc(b1-2)Man(a1-3)]Man(b1-4)GlcNAc(b1-4)GlcNAc
# Outline: as §1
# [28] = biological target: Neu5Ac(a2-3)Gal(b1-4)GlcNAc(b1-3)Gal(b1-4)GlcNAc(b1-3)Gal(b1-4)GlcNAc(b1-2)Man(a1-3)[Neu5Ac(a2-3)Gal(b1-4)GlcNAc(b1-3)Gal(b1-4)GlcNAc(b1-3)Gal(b1-4)GlcNAc(b1-2)Man(a1-6)]GalNAc
# Outline: as §1
# [29] = biological target: Neu5Ac(a2-3)Gal(b1-4)[Fuc(a1-3)]GlcNAc(b1-6)[Gal(b1-3)]GalNAc
# Outline: as §1
# [30] = biological target: Neu5Ac(a2-3)Gal(b1-4)[Fuc(a1-3)]GlcNAc6S
# Outline: as §1
# Neu5Ac(a2-8)Neu5Ac = biological target: Neu5Ac(a2-8)Neu5Ac
# Outline: as §1
# [31] = biological target: Neu5Gc(a2-3)Gal(b1-4)GlcNAc
# Outline: as §1
# [32] = biological target: Neu5Gc(a2-8)Neu5Gc(a2-3)Gal(b1-4)GlcNAc
# Outline: as §1
# [33] = biological target: Neu5Gc(a2-8)Neu5Gc(a2-6)Gal(b1-4)GlcNAc
# Outline: as §1
binder,measurement,setting,value
Epa15 (Candida glabrata) (protein) MGSSHHHHHHSSGLVPRGSHMASDPTTFPLGCSPEFTKTKKGLSMELYRYDYLPPGSYPCWDSAYLNPSYPRTGYKAKKLIATVDGVSGDINFKFNPKFGCKAIPDYLPSNFNYHEPITITNFTMILYGYFMPKTTAFHTFYVTADDLLFMNFGAGNAFDCCRREETADKFGNYAAYSVWGKKSLKNELTVYLHTGVYYPIRLFYNNRDYIAQLDIRFKTEHSNAIITNFTDYFYSVDDSSLGCPGLI,glycan array binding signal (z-score),[1],-0.446
same,glycan array binding signal (z-score),[2],-0.361
same,glycan array binding signal (z-score),[3],-0.446
same,glycan array binding signal (z-score),[4],-0.092
same,glycan array binding signal (z-score),[5],-0.127
same,glycan array binding signal (z-score),[6],-0.403
same,glycan array binding signal (z-score),[7],1.8
same,glycan array binding signal (z-score),[8],1.85
same,glycan array binding signal (z-score),Gal(b1-3)Gal(b1-4)GlcNAc,0.625
same,glycan array binding signal (z-score),[9],2.64
same,glycan array binding signal (z-score),Gal(b1-3)GlcNAc(b1-2)Man,0.38
same,glycan array binding signal (z-score),[10],2.5
same,glycan array binding signal (z-score),[11],-0.269
same,glycan array binding signal (z-score),[12],-0.041
same,glycan array binding signal (z-score),[13],2.71
same,glycan array binding signal (z-score),[14],5.02
same,glycan array binding signal (z-score),[15],5.53
same,glycan array binding signal (z-score),Gal3S(b1-4)Glc,-0.053
same,glycan array binding signal (z-score),Gal3S(b1-4)GlcNAc,-0.488
same,glycan array binding signal (z-score),Gal6S(b1-3)GlcNAc,2.78
same,glycan array binding signal (z-score),Gal6S(b1-4)Glc6S,4.58
same,glycan array binding signal (z-score),Gal6S(b1-4)GlcNAc6S,10.6
same,glycan array binding signal (z-score),[16],0.652
same,glycan array binding signal (z-score),[17],-0.141
same,glycan array binding signal (z-score),Glc(b1-6)Glc,-0.464
same,glycan array binding signal (z-score),[18],-0.452
same,glycan array binding signal (z-score),[19],-0.411
same,glycan array binding signal (z-score),[20],-0.557
same,glycan array binding signal (z-score),[21],-0.444
same,glycan array binding signal (z-score),[22],0.605
same,glycan array binding signal (z-score),[23],-0.188
same,glycan array binding signal (z-score),[24],-0.536
same,glycan array binding signal (z-score),Kdn(a2-3)Gal(b1-4)GlcNAc,-0.317
same,glycan array binding signal (z-score),[25],-0.285
same,glycan array binding signal (z-score),Man(a1-3)[Man(a1-6)]Man,-0.303
same,glycan array binding signal (z-score),[26],0.415
same,glycan array binding signal (z-score),[27],-0.226
same,glycan array binding signal (z-score),[28],2.56
same,glycan array binding signal (z-score),[29],1.87
same,glycan array binding signal (z-score),[30],-0.461
same,glycan array binding signal (z-score),Neu5Ac(a2-8)Neu5Ac,-0.571
same,glycan array binding signal (z-score),[31],-0.437
same,glycan array binding signal (z-score),[32],-0.346
same,glycan array binding signal (z-score),[33],-0.395
